PubChem BioAssay AID504773 (Broad Institute, 2011)
Potency and affinity values are given separately. The source made the active and inactive calls.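 The calls were made as follows: active = polarization signal falls with dose and the fitted half-maximal concentration is at or below ten times the sample's top valid dose; inconclusive = flat curve at 30 to 70% inhibition, or poor fit; inactive = signal rises, flat within 30%, or potency beyond limit.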

These compounds were tested against Golgi-associated PDZ and coiled-coil motif-containing protein (Homo sapiens) (UniProt Q9HD26) (assay: CAL PDZ peptide-binding inhibitors, dose response, biochemical, fluorescence polarization, Cerulean-tagged CAL PDZ, cherry-picks (AID 504773;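 also: 0% = DMSO neutral wells and -100% = excess unlabeled competitor peptide wells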)). Conditions: 1 h; series mostly up to 50 µM; activity change, negative = inhibition: at the top concentration.

Activity change, negative = inhibition, inactive:
O=C(CCCn1c(=S)[nH]c2cc3c(cc2c1=O)OCO3)N1CCN(c2ccc(Cl)cc2)CC1 16.6%
Cc1ccc2cc(C#N)c(N3CCCN(S(=O)(=O)c4ccccc4)CC3)nc2c1 -2.29%
CCOC(=O)NC(=O)COC(=O)CCCSc1nc2ccccc2s1 -5.39%
COc1ccc(OC)c(NC(=O)CS(=O)(=O)Cc2ccccc2)c1 8.81%
C/C(=N\NC(=O)C(O)c1ccccc1)c1ccc(Cl)s1 (configuration not stated) 5.35%
O=S(=O)(/N=C(/Nc1ccc(Cl)c(S(=O)(=O)N2CCOCC2)c1)c1ccc(F)cc1)c1ccccc1 -11%
CN(C)C1(CNC(=O)C2CCC(=O)N(CCc3ccc(Cl)cc3)C2)CCCCC1 (configuration not stated) 7.75%
CCCOc1ccc(S(=O)(=O)Nc2ccccn2)c2ccccc12 -8.7%
O=C1CSC(=Nc2ccccc2Cl)N1 5.39%
CCOc1ccccc1CN1CCC(n2nccc2NC(=O)C2CCCC2)CC1 6.47%
CCN1CCN(S(=O)(=O)c2ccc(OC)c3ccccc23)CC1 7.59%
O=C(NC1CCCN(Cc2ccc(Cl)cc2)C1)c1cccc(N2CCCC2=O)c1 (configuration not stated) 9.36%
C=CCOc1c(Cl)cc(CNn2cn[nH]c2=S)cc1OC 29.5%
CN(c1nc(-c2ccc(Br)cc2)cs1)C1CCS(=O)(=O)C1 (configuration not stated) 28.1%
CCOC(=O)C1(Cc2cccc(Cl)c2)CCCN(C(=O)c2cccc(C)n2)C1 (configuration not stated) 22.9%
CC(CCCC(C)(C)O)NC(=O)c1ccc(OC2CCN(C(=O)C3CC3)CC2)cc1 (configuration not stated) 7.11%
CN(C)S(=O)(=O)c1ccc(Cl)c(NC(=O)CSc2nnnn2-c2ccc(O)cc2)c1 -24.1%
